The test system of assay [1] is MILI (PIWIL2) piRISC loaded with piRNA #1 (26 nt). In words: pre-steady-state target cleavage rate (min^-1); guide: piRNA #1 5'p-UGAGGUAGUAGGUUGUAUAGUAUCCA; higher = faster piRNA-guided slicing of the target. Conditions: auxiliary factor: 500 nM mouse GTSF1. The essentials:
(§1)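 Using HEPES–potassium acetate buffer at 33 °C, 1 nM active affinity-purified piRISC with a single synthetic guide was mixed with 0.1 nM transcribed, DNA-blocked target RNA library for 0–8 or 0–960 min, with or without 500 nM GTSF1 partner protein. Uncleaved targets were sequenced and normalised to depth and to weakly complementary targets, and three trials were pooled with k3 capped at 0.0001 min^-1. A burst-and-steady-state fit gave the pre-steady-state cleavage rate.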

Assay [2] concerns EfPiwi piRISC loaded with piRNA #1 (26 nt). In words: pre-steady-state target cleavage rate (min^-1); auxiliary factor: 500 nM Ephydatia muelleri Gtsf1; guide: piRNA #1 5'p-UGAGGUAGUAGGUUGUAUAGUAUCCA; MIWI and MILI are mouse PIWI proteins and EfPiwi is from a freshwater sponge; tags in brackets are library labels; higher = faster piRNA-guided slicing of the target. The procedure, abridged:
as §1

± gives the standard deviation. Some results are limits rather than exact numbers.

GGAGACCAUACUAUACAACCUCCUACCUCA: the figures for the “pre-steady-state target cleavage rate” value in assay [1] and in assay [2] were 0.0492 ± 0.0088 and 0.00434 ± 0.0015, respectively.

With GGAGACCUUACAUACAACCUACUACCUCA, the “pre-steady-state target cleavage rate” value in assay [1] turned out to be 0.0259 ± 0.0067; in assay [2], 0.00863 ± 0.0045.

On to GGAGACGAUACUAUAGAACCUACUACCUCA, for which the “pre-steady-state target cleavage rate” value was 0.184 ± 0.015 in assay [1] and 0.00433 ± 0.0017 in assay [2].

For the sequence GGAGACGAUACUAUACAACCUACUAGCCUCA, the “pre-steady-state target cleavage rate” value came out at 0.159 ± 0.021 in assay [1] and 0.00485 ± 0.002 in assay [2].

Regarding GGAGAGGAUACUAUACAACCUACUACCUUA, the “pre-steady-state target cleavage rate” value is 0.19 ± 0.018 in assay [1] and 0.204 ± 0.073 in assay [2].

As for GGAGACGAUACUAUAGAACCUUCUACCUCA, the “pre-steady-state target cleavage rate” value was determined as 0.00459 ± 0.0021 in assay [1] and 0.00285 ± 0.0016 in assay [2].

For the sequence GGAGAGGAUACUAUUCAACCUACUACGUCA, the “pre-steady-state target cleavage rate” value came out at 0.0602 ± 0.0084 in assay [1] and 0.00309 ± 0.0023 in assay [2].

On to GGAGACCAUACUUUACAACCUACUACCUCA, for which the “pre-steady-state target cleavage rate” value in assay [1] was found to be 0.168 ± 0.014; in assay [2], 0.017 ± 0.0071.

On to GGAGUGCUUACUAUACAACCUACUACCUCA, for which the “pre-steady-state target cleavage rate” value in assay [1] was 0.162 ± 0.0091; in assay [2] it was 0.0694 ± 0.025.

In the case of GGAGAGGAUACUAUACAACCUACUAACCUCA, the “pre-steady-state target cleavage rate” value in assay [1] came to 0.159 ± 0.016; in assay [2], 0.00574 ± 0.0027.

For the sequence GGAGACGAUACUAUACAACACUACUACCUCA, the “pre-steady-state target cleavage rate” value in assay [1] is 0.00963 ± 0.0034; in assay [2], 0.00912 ± 0.0032.

As to GGAGACCUAACUAUAUAACCUACUACCUCA, the “pre-steady-state target cleavage rate” value is 0.117 ± 0.015 in assay [1] and 0.0063 ± 0.0034 in assay [2].

For the sequence GGAGAGGUUACUAUACAACCUACUACCUGA, the “pre-steady-state target cleavage rate” value was determined as 0.0157 ± 0.0052 in assay [1] and 0.00474 ± 0.0019 in assay [2].

Take GGAGAGGUUACUAUACAACCUACAACCUCA: the “pre-steady-state target cleavage rate” value in assay [1] came to 0.0663 ± 0.015; in assay [2], 0.00313 ± 0.0018.

As to GGAGAGGAAACAAUACAACCUACUACCUCA, the “pre-steady-state target cleavage rate” value worked out at 0.186 ± 0.018 in assay [1] and 0.00675 ± 0.004 in assay [2].

Regarding GGAGUCGAUACUAUACAACGUACUACCUCA, the “pre-steady-state target cleavage rate” value in assay [1] was 0.0256 ± 0.0024; in assay [2], 0.00501 ± 0.0019.

In the case of GGAGUGGAUACUAUUCAUCCUACUACCUCA, the “pre-steady-state target cleavage rate” value is 0.265 ± 0.016 in assay [1] and 0.0078 ± 0.0036 in assay [2].

In the case of GGAGUGGAUACUAUACAACGUUCUACCUCA, the “pre-steady-state target cleavage rate” value in assay [1] stood at 0.00599 ± 0.0017; in assay [2], 0.00461 ± 0.0022.

Turning to GGAGACGAUACUAUAGAACCUACUACCUGA, the “pre-steady-state target cleavage rate” value in assay [1] was 0.0908 ± 0.021; in assay [2], 0.00292 ± 0.0011.

GGAGACCUAACUAUACAACCUACUACCCCA: the “pre-steady-state target cleavage rate” value in assay [1] amounted to 0.195 ± 0.058; in assay [2], 0.00474 ± 0.0039.

In the case of GGAGAGGAUACUAUACAACCUGCUACCUCA, the “pre-steady-state target cleavage rate” value in assay [1] was found to be 0.066 ± 0.0089; in assay [2], 0.114 ± 0.043.

Take GGAGUGGAUACUAUUCAACCUUCUACCUCA: the results for the “pre-steady-state target cleavage rate” value in assay [1] and in assay [2] were 0.00907 ± 0.0019 and 0.00433 ± 0.0025, respectively.

For the sequence GGAGACCUUACUAUAACAACCUACUACCUCA, the “pre-steady-state target cleavage rate” value is 0.134 ± 0.013 in assay [1] and 0.00893 ± 0.0047 in assay [2].

Regarding GGAGACCGUACUAUACAACCUACUACCUCA, the “pre-steady-state target cleavage rate” value amounted to 0.157 ± 0.021 in assay [1] and 0.156 ± 0.049 in assay [2].

Take “GGAGACCUAUGAAUACAACCUACUACCUCG [g2:g18:cont:t1G]”: the “pre-steady-state target cleavage rate” value in assay [1] amounted to 0.0085 ± 0.002; in assay [2], 0.00485 ± 0.004.

Take GGAGUGGUAUACUAUACAACCUACUACCUCA: the “pre-steady-state target cleavage rate” value in assay [1] was determined as 0.166 ± 0.011; in assay [2], 0.0155 ± 0.0067.

As to GGAGACCUUACUAUACAACCUACUAGCCUCA, the “pre-steady-state target cleavage rate” value in assay [1] was determined as 0.181 ± 0.018; in assay [2], 0.00471 ± 0.0044.

As for GGAGACCUUACUAUACAACGUACUACGUCA, the figures for the “pre-steady-state target cleavage rate” value in assay [1] and in assay [2] were 0.00879 ± 0.0038 and 0.00267 ± 0.0018, respectively.

With GGAGACCAUAGUAUACAUCCUACUACCUCA, the figures for the “pre-steady-state target cleavage rate” value in assay [1] and in assay [2] were 0.19 ± 0.014 and 0.00617 ± 0.0032, respectively.

With GGAGUGGAUAGUAUACAUCCUACUACCUCA, the “pre-steady-state target cleavage rate” value amounted to 0.189 ± 0.017 in assay [1] and 0.00444 ± 0.0024 in assay [2].

GGAGUCGAUACAAUACAACCUACUACCUCA: the figures for the “pre-steady-state target cleavage rate” value in assay [1] and in assay [2] were 0.177 ± 0.012 and 0.00908 ± 0.0047, respectively.

Turning to GGAGUGGAUACUAUACAACGUACAACCUCA, the “pre-steady-state target cleavage rate” value in assay [1] stood at 0.0258 ± 0.0036; in assay [2], 0.00367 ± 0.0016.

With “GGAGACCUAUGAUAUGUACCUACAUGGAGA [g8:g13:cont:t1A]”, the “pre-steady-state target cleavage rate” value in assay [1] and in assay [2] was under 0.0001 throughout.

In the case of GGAGAGGAUACUAUACAACCAACUACCUCA, the “pre-steady-state target cleavage rate” value was 0.00747 ± 0.0023 in assay [1] and 0.00561 ± 0.002 in assay [2].

In the case of GGAGACGAUACUAUACAACCAUACUACCUCA, the “pre-steady-state target cleavage rate” value in assay [1] was found to be 0.00651 ± 0.0034; in assay [2], 0.00938 ± 0.0047.

Regarding GGAGACCUAACGUAUACAACCUACUACCUCA, the “pre-steady-state target cleavage rate” value worked out at 0.0292 ± 0.012 in assay [1] and 0.0505 ± 0.021 in assay [2].

For the sequence GGAGAGGAUACUAUCAACCUACUACCUCA, the “pre-steady-state target cleavage rate” value turned out to be 0.154 ± 0.01 in assay [1] and 0.0088 ± 0.0053 in assay [2].

In the case of GGAGACGAUACUAUACAACCUACUACCUGCA, the “pre-steady-state target cleavage rate” value in assay [1] was 0.203 ± 0.021; in assay [2] it was 0.00933 ± 0.0034.

In the case of GGAGACGAUACUAUACAACCAUCUACCUCA, the “pre-steady-state target cleavage rate” value in assay [1] came to 0.00466 ± 0.003; in assay [2], 0.00359 ± 0.001.

Consider GGAGACGAUAAUAUACAACCUACUACCUCA, for which the “pre-steady-state target cleavage rate” value in assay [1] turned out to be 0.172 ± 0.011; in assay [2] it was 0.072 ± 0.025.

Take GGAGACCAUACUAUACAGCCUACUACCUCA: the results for the “pre-steady-state target cleavage rate” value in assay [1] and in assay [2] were 0.157 ± 0.02 and 0.16 ± 0.053, respectively.

Take GGAGAGGAUACUAUACAACCAACUACCUGA: the “pre-steady-state target cleavage rate” value in assay [1] amounted to 0.00399 ± 0.0021; in assay [2], 0.00332 ± 0.0017.

In the case of GGAGACCUUACUCAUACAACCUACUACCUCA, the figures for the “pre-steady-state target cleavage rate” value in assay [1] and in assay [2] were 0.122 ± 0.016 and 0.00389 ± 0.0032, respectively.

“GGAGACCUAUCUAUACAACCUACUACCUCU [g2:g20:cont:t1U]”: the entries for the “pre-steady-state target cleavage rate” value in assay [1] and in assay [2] were 0.0927 ± 0.011 and 0.993 ± 0.45, respectively.

Regarding GGAGACGAUACUAUACAACCCACUACCUCA, the “pre-steady-state target cleavage rate” value in assay [1] was 0.0178 ± 0.0039; in assay [2], 0.00638 ± 0.0022.

In the case of GGAGAGGAUACUACUACAACCUACUACCUCA, the “pre-steady-state target cleavage rate” value came to 0.15 ± 0.016 in assay [1] and 0.00619 ± 0.0042 in assay [2].

As to GGAGACGAUACUAAACAACCUACUUCCUCA, the “pre-steady-state target cleavage rate” value in assay [1] turned out to be 0.0843 ± 0.021; in assay [2] it was 0.00245 ± 0.0022.

On to GGAGACCUUACUAUACAACCUACUACCGUCA, for which the “pre-steady-state target cleavage rate” value was determined as 0.132 ± 0.02 in assay [1] and 0.0112 ± 0.0047 in assay [2].

For GGAGACCUAUCCAUACAACCUACUACCUCA, the “pre-steady-state target cleavage rate” value in assay [1] stood at 0.0836 ± 0.016; in assay [2], 0.0212 ± 0.01.

Turning to GGAGAGGAUACUUUACAACCUACUAGCUCA, the “pre-steady-state target cleavage rate” value turned out to be 0.0731 ± 0.013 in assay [1] and 0.00183 ± 0.0016 in assay [2].

The record behind these values is the supplement of paper PMC10338343.
